Reference: publication PMC5540273 (PLoS ONE, 2017)

tested on: SBK1; settings: concentration: 1 μM,replicates: in singlicate; n = 1
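Further: KINOMEscan kinase panel screen.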

Row | SMILES | %Inh [%]
1 | Cc1ccn2nc(-c3ccc(F)cc3)c(-c3ccncc3)c2c1.Cl [GW457859] | 10
2 | CS(=O)c1ccc(-c2coc3ccc(-c4n[nH]c(=O)o4)cc23)cc1 (centres unmarked) | 85
3 | C[C@@H](Oc1cc(-n2cnc3cc(-c4cnn(C)c4)ccc32)sc1C(N)=O)c1ccccc1Cl [GSK580432] | 13
4 | CN1CCN(CCCNc2nccc(-c3c(-c4ccc(F)cc4)nn4cc(C(N)=O)ccc34)n2)CC1 [GW622475] | 23
5 | C[C@@H](Oc1cc(-n2cnc3ccc(-c4ccncc4)cc32)sc1C(N)=O)c1ccccc1Cl [GSK483724] | 6
6 | CS(=O)(=O)c1cccc(CNc2nc(Nc3ccc4c(c3)[C@@H]3C[C@@H]4CNC3=O)ncc2C(F)(F)F)c1 | 81
7 | COc1cc(Nc2nccc(N3CCC(NC(=O)c4cccc(C#N)c4)C3)n2)cc(OC)c1OC (centres unmarked) [GSK1379751] | 22
8 | COc1cccc(OC)c1C(=O)Nc1cccc(-c2nn3ccccc3c2-c2ccnc(Nc3cccc(F)c3)n2)c1 [GSK361065] | 0
9 | O=C(NOCC1CC1)c1cc(Br)c(F)c(F)c1Nc1ccc(I)cc1Cl | 0
10 | CNC(=O)c1ccccc1Nc1nc(Nc2cccc(CS(C)(=O)=O)c2)ncc1C.O=CO [GSK1520489] | 90
11 | C[C@@H]1CNc2c(sc3ccc4nc(-c5ccc(O)cc5)ccc4c23)C(=O)N1 | 32
12 | O=C(Nc1cccc(Oc2ccc3nccn3n2)c1)Nc1cccc(C(F)(F)F)c1 | 0
13 | NC(=O)Nc1sc(-c2ccc(F)cc2)cc1C(N)=O [GW789449] | 16
14 | NC(=O)c1ccc(-c2cc3ncnc(SCC(=O)O)c3s2)cc1 | 0
15 | Cc1n[nH]c2cc(Nc3ccnc(Nc4cccc(CN5CCOCC5)c4)n3)ccc12 [GW682569] | 0
16 | O=c1[nH]cc(-c2ccc(O)cc2)c2sc(-c3ccncc3)cc12 [GSK1033723] | 9
17 | COC(=O)Nc1nc2cc(Oc3ccc(NC(=O)Nc4cc(C(F)(F)F)ccc4Cl)cc3)ccc2[nH]1.Cl [GW697465] | 1
18 | O=C1NCCc2[nH]c(-c3ccncc3)cc21 | 44
19 | Cl.Cl.NC[C@H](CC1CCCCC1)NC(=O)c1ccc(-c2ccnc3[nH]ccc23)s1 [GSK1581428] | 88

Row | SMILES | %Inh [%]
20 | CC(=O)Nc1nc2cnc(Nc3cc(NC(=O)c4cccc(CC(C)(C)C#N)c4)ccc3C)nc2s1 | 52
21 | O=C(Nc1ccc(Oc2ccc3nc(NC(=O)C4CC4)cn3n2)c(F)c1)c1cccn(-c2ccccc2)c1=O | 0
22 | CC(=O)Nc1ccc(-c2cc3ncnc(SCC(=O)O)c3s2)cc1 | 22
23 | COC(=O)c1cccc(NC(=O)NC2CCN(c3ccnc(NCc4ccc(F)cc4)n3)CC2)c1 [GSK1379860] | 32
24 | COc1ccc(Nc2nccc(N3CCC(NC(=O)c4cccc(C#N)c4)C3)n2)cc1 (centres unmarked) [GSK1379730] | 6
25 | Cn1ccc2ncnc(Oc3ccc(NC(=O)Nc4cncc(C(F)(F)F)c4)c(Cl)c3)c21 | 0
26 | Cn1ccc2ncnc(Oc3ccc(NC(=O)Nc4cnn(C(C)(C)C)c4)c(Cl)c3)c21 | 0
27 | COc1cccc(C2=C(Nc3cccc(Cl)c3)C(=O)NC2=O)c1 [SB-341556] | 19
28 | Cn1ccc2ncnc(Oc3ccc(NC(=O)Nc4cccc(C(F)(F)F)c4)c(F)c3)c21 | 0
29 | CC(C(=O)NC1CCN(c2ccnc(Nc3ccc(F)cc3)n2)C1)c1ccc(Cl)cc1 (centres unmarked) [GSK1379713] | 7
30 | O=C(NCC1CC1)c1ccc(-c2cc(C(=O)NC3CC3)ccc2F)cc1 [GW810445] | 4
31 | Cc1cccc2c(-c3ccncc3)c(-c3ccc(F)cc3)nn12.Cl [GW461487] | 8
32 | c1ccc(Oc2ccc(Nc3ccnc4ccc(-c5ccccn5)cc34)cc2)cc1 [GW407034] | 60
33 | O=C(Nc1ccccc1)c1cccc(Oc2ccc3nccn3n2)c1 | 5
34 | Cc1ccc2c(-c3ccnc(Nc4ccc(C(F)(F)F)cc4)n3)cnn2n1 [GW819776] | 8
35 | CC(C)c1nc(-c2cccc(NS(=O)(=O)c3ccccc3)c2)c(-c2ccnc(Nc3ccc4c(c3)CN(C)CC4)n2)s1 [GSK1649598] | 43
36 | CN(c1ccccc1CNc1nc(Nc2ccc3c(c2)CC(=O)N3)ncc1C(F)(F)F)S(C)(=O)=O | 3
37 | CCn1c(-c2nonc2N)nc2cncc(Br)c21 [SB-738004] | 8

tested on: SGK2; settings: concentration: 1 μM,replicates: in singlicate; n = 1

Row | SMILES | %Inh [%]
38 | Cc1ccn2nc(-c3ccc(F)cc3)c(-c3ccncc3)c2c1.Cl [GW457859] | 0
39 | CS(=O)c1ccc(-c2coc3ccc(-c4n[nH]c(=O)o4)cc23)cc1 (centres unmarked) | 12
40 | C[C@@H](Oc1cc(-n2cnc3cc(-c4cnn(C)c4)ccc32)sc1C(N)=O)c1ccccc1Cl [GSK580432] | 5
41 | CN1CCN(CCCNc2nccc(-c3c(-c4ccc(F)cc4)nn4cc(C(N)=O)ccc34)n2)CC1 [GW622475] | 0
42 | C[C@@H](Oc1cc(-n2cnc3ccc(-c4ccncc4)cc32)sc1C(N)=O)c1ccccc1Cl [GSK483724] | 14
43 | CS(=O)(=O)c1cccc(CNc2nc(Nc3ccc4c(c3)[C@@H]3C[C@@H]4CNC3=O)ncc2C(F)(F)F)c1 | 0
44 | COc1cc(Nc2nccc(N3CCC(NC(=O)c4cccc(C#N)c4)C3)n2)cc(OC)c1OC (centres unmarked) [GSK1379751] | 2
45 | COc1cccc(OC)c1C(=O)Nc1cccc(-c2nn3ccccc3c2-c2ccnc(Nc3cccc(F)c3)n2)c1 [GSK361065] | 26
46 | O=C(NOCC1CC1)c1cc(Br)c(F)c(F)c1Nc1ccc(I)cc1Cl | 0
47 | CNC(=O)c1ccccc1Nc1nc(Nc2cccc(CS(C)(=O)=O)c2)ncc1C.O=CO [GSK1520489] | 14
48 | C[C@@H]1CNc2c(sc3ccc4nc(-c5ccc(O)cc5)ccc4c23)C(=O)N1 | 8
49 | O=C(Nc1cccc(Oc2ccc3nccn3n2)c1)Nc1cccc(C(F)(F)F)c1 | 8
50 | NC(=O)Nc1sc(-c2ccc(F)cc2)cc1C(N)=O [GW789449] | 10
51 | NC(=O)c1ccc(-c2cc3ncnc(SCC(=O)O)c3s2)cc1 | 0
52 | Cc1n[nH]c2cc(Nc3ccnc(Nc4cccc(CN5CCOCC5)c4)n3)ccc12 [GW682569] | 0
53 | O=c1[nH]cc(-c2ccc(O)cc2)c2sc(-c3ccncc3)cc12 [GSK1033723] | 0
54 | COC(=O)Nc1nc2cc(Oc3ccc(NC(=O)Nc4cc(C(F)(F)F)ccc4Cl)cc3)ccc2[nH]1.Cl [GW697465] | 0
55 | O=C1NCCc2[nH]c(-c3ccncc3)cc21 | 27
56 | Cl.Cl.NC[C@H](CC1CCCCC1)NC(=O)c1ccc(-c2ccnc3[nH]ccc23)s1 [GSK1581428] | 79

Row | SMILES | %Inh [%]
57 | CC(=O)Nc1nc2cnc(Nc3cc(NC(=O)c4cccc(CC(C)(C)C#N)c4)ccc3C)nc2s1 | 0
58 | O=C(Nc1ccc(Oc2ccc3nc(NC(=O)C4CC4)cn3n2)c(F)c1)c1cccn(-c2ccccc2)c1=O | 0
59 | CC(=O)Nc1ccc(-c2cc3ncnc(SCC(=O)O)c3s2)cc1 | 0
60 | COC(=O)c1cccc(NC(=O)NC2CCN(c3ccnc(NCc4ccc(F)cc4)n3)CC2)c1 [GSK1379860] | 0
61 | COc1ccc(Nc2nccc(N3CCC(NC(=O)c4cccc(C#N)c4)C3)n2)cc1 (centres unmarked) [GSK1379730] | 0
62 | Cn1ccc2ncnc(Oc3ccc(NC(=O)Nc4cncc(C(F)(F)F)c4)c(Cl)c3)c21 | 0
63 | Cn1ccc2ncnc(Oc3ccc(NC(=O)Nc4cnn(C(C)(C)C)c4)c(Cl)c3)c21 | 12
64 | COc1cccc(C2=C(Nc3cccc(Cl)c3)C(=O)NC2=O)c1 [SB-341556] | 0
65 | Cn1ccc2ncnc(Oc3ccc(NC(=O)Nc4cccc(C(F)(F)F)c4)c(F)c3)c21 | 0
66 | CC(C(=O)NC1CCN(c2ccnc(Nc3ccc(F)cc3)n2)C1)c1ccc(Cl)cc1 (centres unmarked) [GSK1379713] | 0
67 | O=C(NCC1CC1)c1ccc(-c2cc(C(=O)NC3CC3)ccc2F)cc1 [GW810445] | 0
68 | Cc1cccc2c(-c3ccncc3)c(-c3ccc(F)cc3)nn12.Cl [GW461487] | 8
69 | c1ccc(Oc2ccc(Nc3ccnc4ccc(-c5ccccn5)cc34)cc2)cc1 [GW407034] | 0
70 | O=C(Nc1ccccc1)c1cccc(Oc2ccc3nccn3n2)c1 | 18
71 | Cc1ccc2c(-c3ccnc(Nc4ccc(C(F)(F)F)cc4)n3)cnn2n1 [GW819776] | 0
72 | CC(C)c1nc(-c2cccc(NS(=O)(=O)c3ccccc3)c2)c(-c2ccnc(Nc3ccc4c(c3)CN(C)CC4)n2)s1 [GSK1649598] | 35
73 | CN(c1ccccc1CNc1nc(Nc2ccc3c(c2)CC(=O)N3)ncc1C(F)(F)F)S(C)(=O)=O | 0
74 | CCn1c(-c2nonc2N)nc2cncc(Br)c21 [SB-738004] | 0
